# Assay outcomes (PubChem)
# D1 antag: blocks dopamine activation of the human D1 receptor; P21728; HEK293 TREx D1 cells, calcium flux, dopamine EC80; hits give low values; activity change, negative = inhibition, % at 10 µM; 360,000 compounds, 3.2% hits; AID 504652; in the data active means activity change below about -30%; further: on the % scale 0 is the no-effect control and ±100 the full control effect
# Target sequence (P21728 whole entry, looked up): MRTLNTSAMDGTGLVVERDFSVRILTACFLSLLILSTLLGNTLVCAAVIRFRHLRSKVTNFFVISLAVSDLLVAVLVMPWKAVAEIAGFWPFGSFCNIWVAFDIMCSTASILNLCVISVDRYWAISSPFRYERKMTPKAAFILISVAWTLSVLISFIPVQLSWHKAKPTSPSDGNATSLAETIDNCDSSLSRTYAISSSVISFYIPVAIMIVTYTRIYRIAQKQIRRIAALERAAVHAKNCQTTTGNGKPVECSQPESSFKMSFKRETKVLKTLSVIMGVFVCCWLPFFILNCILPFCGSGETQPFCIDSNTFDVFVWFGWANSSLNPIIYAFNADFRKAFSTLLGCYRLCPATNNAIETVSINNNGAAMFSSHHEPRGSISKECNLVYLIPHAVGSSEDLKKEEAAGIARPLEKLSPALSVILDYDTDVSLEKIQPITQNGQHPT
#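 After overnight tetracycline induction at 30 C, force-coupled D1 HEK293 cells took up a no-wash calcium dye at room temperature. Compounds were added and monitored 180 s, and the response to EC80 dopamine was then recorded.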
# D1 agonist: agonists of human D1 dopamine receptor. AID 504660. 360,000 compounds, 1% hits. activation, % at 2 µM. P21728. HEK293 T-REx D1 cells, calcium flux, agonist mode; further: 0% is about no effect
#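 Inducible HEK293 T-REx D1 cells, force-coupled to calcium signalling, were plated at 4000 cells/well with tetracycline and held overnight at 30 C. After no-wash calcium dye loading, compound-evoked calcium rise over 180 s flagged agonists.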
# GRP78 ERSR act: inducers of ER stress response in human glioma cells. U87-MG GRP78 promoter luciferase reporter, 16 h. Potency, µM, for the others: top-dose activation, hits mostly activators. 420,000 compounds, 0.02% hits. AID 602332; active means well fitted activation curve with a large enough effect; inconclusive means small, poorly fitted or top-dose-only effect; inactive means no such curve, though single readings can be large or run the other way; further: potency means the concentration at half of the fitted maximal effect; series mostly up to about 76 µM; % of control where 0% means no effect; nearly all actives have a fitted effect of over 35% in size
#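 ERSR induction read as luciferase luminescence (Bright-Glo, 10 min at room temperature) in stably transfected human U87-MG glioma cells exposed to compounds for 16 h, using GRP78 as sensor.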
# TRHR ag: TRH receptor (human) agonism; P34981; TRHR cells, calcium flux fluo-8, FDSS agonist mode; activation, % at 2 µM; 360,000 compounds, 0.18% hits; further: 0% is about no effect
#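 Agonist-mode FDSS calcium read (Ex 480/Em 530, 1 s cycles) in 1536-well TRHR cells with fluo-8 dye, after 10-cycle baseline and 23 nL compound addition; TRH at EC20 (10 nM final) added afterwards for the enhancer phase.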
# TRHR enhancer: TRH receptor (human) allosteric enhancement; enhancement, % at 2 µM; TRHR cells, fluo-8 calcium fluorescence, EC20 TRH enhancement; 360,000 compounds, 0.66% hits; AID 493056; P34981; in the data active means enhancement above about 30%; further: 0% is about no effect
#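 Enhancer read-out: after compound pinning and an initial kinetic agonist-mode read, an EC20 of TRH (10 nM final) was injected and fluo-8 calcium signal (Ex 480/Em 530) followed at 1 s/cycle for 100 cycles in TRHR-expressing cells.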
# D1 PAM: human D1 dopamine receptor positive modulation; P21728; HEK293 TREx D1 cells, calcium flux, dopamine EC20 potentiation; potentiation, % at 10 µM; 360,000 compounds, 0.036% hits; in the data active means potentiation above about 30%; further: 0% is about no effect
# Numbers without * were called inactive; u = inconclusive; x = no result given; ! = not confirmed by another sample. Sampled rows, rich in hits. Any-hit rate of the full collection: about 4%. Unless noted, no stated cut-off is given here; in the data, active means activation above about 30%; inactive means the rest.
SMILES,D1 antag,D1 agonist,GRP78 ERSR act,TRHR ag,TRHR enhancer,D1 PAM
CCNc1cc(S(=O)(=O)C(F)(F)F)ccc1N,-38*,22,1%,1,5,-3
COc1ccc2oc(C(=O)N3CCN(C(=O)c4ccco4)CC3)c(C)c2c1,-36*,3,-4%,0,-4,-14
O=C(O)Cc1ccc(NC(=O)COc2ccc3ccccc3c2)cc1,-6,1,-3%,0,0,-12
O=c1[nH]c(=O)n(Cc2ccccc2)c2nc(-c3ccc(C(F)(F)F)cc3)n(CCO)c12,-31*,10,-4%,0,14,1
CC(C)OC(=O)CSc1nc2ncccc2[nH]1,-3,6,0%,1,-2,1
O=C(NCc1ccccc1)/C(=C/c1ccc(OC(F)F)cc1)c1ccccc1,-6,20,-6%,3,1,-2
CN(C)C(CNC(=O)c1cccs1)c1ccco1 (configuration not stated),7,1,1%,1,4,3
Cc1ccc(Oc2ccc(NC(=O)Cn3ccsc3=N)cc2)cc1,-29,85*,-1%,3,-8,-6
O=C(NCc1ccccc1)c1c(Cl)nc(Cl)c(Cl)c1Cl,-42*,0,-5%,1,0,-10
CC(=O)C1=C(O)C(=O)N(Cc2ccco2)C1c1ccccc1F (configuration not stated),2,7,-4%,-2,-5,4
COc1ccc(CC2(CO)CCN(S(=O)(=O)c3sccc3C)CC2)cc1,-14,32*,2%,0,-5,-6
CCOc1ccc(-c2cc3c(=O)n(Cc4nc(-c5ccc(OC(C)C)cc5)oc4C)ccn3n2)cc1Cl,-36*,2,0%,-1,-4,0
CCN(CC)S(=O)(=O)c1ccc(N=NC2=C(O)CCCC2=O)cc1,-12,1,3%,0,0,2
CCC(C)NC(=O)c1ccc2nc(Cc3ccc(OC)cc3)oc2c1 (configuration not stated),18,1,4%,0,-1,0
CCOc1ccc(NC(=O)NCCN2CCN(c3ccccc3F)CC2)cc1,-61*!,4,-3%,0,10,-23
CCn1c2ccccc2c2cc(NC(=O)c3ccc(C)c([N+](=O)[O-])c3)ccc21,-10,-1,2%,-1,-4,-11
CCN(CC)C(=O)c1ccc(COc2ccc(Cl)c(C)c2)o1,-31*,8,1%,0,0,-18
CC(=O)C(N=Nc1ccccc1)(Sc1nnc(-c2ccccc2)n1-c1ccccc1)C(C)=O,-32*,8,11%,0,-1,1
O=C(CCc1ccc(O)c(O)c1)N/N=C/c1ccc2c(c1)OCO2,-10,10,22µM*,0,0,-6
COc1ccccc1OC(C)C(=O)Nc1ccc2c(c1)n(C)c(=O)n2C (configuration not stated),-3,2,-1%,1,-1,0
Cc1cccnc1NC(=O)C1CCCN(S(=O)(=O)c2ccc3c(c2)oc(=O)n3C)C1 (configuration not stated),-6,2,-3%,0,3,-8
Cc1cc(C)n2nc(CC(=O)NNC(=O)COc3ccccc3)nc2n1,2,0,-2%,1,11,-1
CC(C)(C)C(=O)N1CCN(c2c(Cl)cccc2[N+](=O)[O-])CC1,-52*,2,1%,-1,21,-6
Cc1nnn(C23C[C@@H]4C[C@@H](CC(C(=O)N5CCN(c6ccccc6)CC5)(C4)C2)C3)n1,-34*,0,-3%,-1,-1,-2
CCCCc1nc2cc(C(=O)N3CCCCC3COC)ccc2o1 (configuration not stated),-31*,1,0%,0,2,-7
O=C(O)c1ccc2c(c1)C(=O)N(C(Cc1ccccc1)C(=O)O)C2=O (configuration not stated),25,1,-1%,0,-13,-3
COc1ccc2oc(C(=O)OCC(=O)NC3CCCC3)c(C)c2c1,-37*,3,8%,0,1,-3
COc1cccc(C2CC(C(F)(F)F)n3ncc(C(=O)NCc4ccco4)c3N2)c1 (configuration not stated),-9,3,0%,-1,32*,9
